# Source: PubChem BioAssay AID2284182 (EPA ToxCast)
# Inconclusive results are not listed. Calls of active or inactive are those of the source. The calls were made as follows: active = hit-call score of the fitted dose curve at least 0.9, where 1 is the maximum; inconclusive = response in the unintended direction; inactive = score below 0.9.
# Biological target: human Serotonin Receptor 5-HT7 Agonism, HTR7 (gene 3363) (UniProt P34969)
# Assay: ERF_FR_GPCR_hHTR7: Eurofins (ERF) G Protein-Coupled Receptor (GPCR) Radioligand Binding LeadHunter Assay for human Serotonin Receptor 5-HT7 Agonism
# Method: ERF_FR_GPCR_hHTR7 is a biochemical, single-readout assay that uses extracted gene-proteins in a cell-free assay. Measurements were taken 2 hour after chemical dosing in a 96-well plate. See 5-HT7 Human Serotonin GPCR Binding (Agonist Radioligand) Assay, Cerep.ERF_FR_GPCR_hHTR7 is an assay component calculated from the ERF_FR_GPCR_hHTR7 assay. It is designed to measure radioligand binding using a type of binding reporter as detected by scintillation counting with radiometry technology.Data from the assay component ERF_FR_GPCR_hHTR7 was analyzed at the assay endpoint, ERF_FR_GPCR_hHTR7, in the positive analysis fitting direction relative to DMSO as the negative control and baseline of activity. Using a type of binding reporter, gain-of-signal activity can be used to understand changes in binding as they relate to gene HTR7. To generalize the intended target to other relatable targets, this assay endpoint is annotated to the gpcr intended target family, where the subfamily is serotonin.
# Human cells are incubated for 120 minutes at room tempreture with [3H]LSD ligand (2.3 nM) and serotonin as control inhibitor. Test Sample Requirements: Minimum for 1) Screen: 60 ul of 10 mM stock -OR- 1 mg (pre-weighed) for 10 uM final testing. 2) Dose Response: 90 ul of 10 mM stock -OR- 1 mg (pre-weighed) for a top concentration at 10 uM.
# Sequence of human Serotonin Receptor 5-HT7 Agonism, HTR7 (gene 3363) (P34969 whole entry, looked up): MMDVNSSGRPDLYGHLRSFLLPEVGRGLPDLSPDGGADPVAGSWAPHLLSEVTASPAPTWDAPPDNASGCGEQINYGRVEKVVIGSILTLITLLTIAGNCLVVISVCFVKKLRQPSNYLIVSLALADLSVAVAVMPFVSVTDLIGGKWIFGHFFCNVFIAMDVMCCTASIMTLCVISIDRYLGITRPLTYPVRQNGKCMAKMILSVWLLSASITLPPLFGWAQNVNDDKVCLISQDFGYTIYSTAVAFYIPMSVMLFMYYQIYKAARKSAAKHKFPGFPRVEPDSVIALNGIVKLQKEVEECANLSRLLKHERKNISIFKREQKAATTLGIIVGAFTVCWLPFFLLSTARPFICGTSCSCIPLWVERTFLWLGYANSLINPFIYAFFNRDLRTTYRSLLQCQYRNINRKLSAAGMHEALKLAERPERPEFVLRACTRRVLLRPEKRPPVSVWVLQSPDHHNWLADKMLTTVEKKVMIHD
row,SMILES,AC50
1,O=C(/C=C/c1ccc(O)cc1)CC(=O)/C=C/c1ccc(O)cc1,1.75 µM (active)
